5 compounds from PubChem BioAssay can be followed below.

One experiment concerns the target Albumin (Bos taurus) (UniProt P02769). In words: bovine serum albumin binders on microarray, profiling panel, artefact control for SMM control protein annotation, biochemical, small-molecule microarray, Alexa647 label, 635/667 nm fluorescence (AID 1118).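 Further: score merges 667 nm emission intensity and signal-to-noise per printed compound spot.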 The following applies: BSA-A647 binding, fluorescence 635 nm, higher = more signal.
Experiment [1] in a line: small-molecule microarray binders of probe aXIP, primary screen, biochemical, NeuroSMM set, 635/667 nm fluorescence (AID 1119).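 Further: probe is the protein aXip251-270 applied at 1 µg/mL to compound-printed slides; binding of probe to printed compounds measured as 667 nm fluorescence plus signal to noise.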 The following applies: higher = more signal, called active from +8 up or from −8 down.
A short description of experiment [2]: small-molecule binders of probe aNOTCH3, primary screen, biochemical, small-molecule microarray, 635/667 nm fluorescence (AID 1120).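 Further: probe is a biotin-tagged antibody raised against NOTCH3 rather than NOTCH3 protein; score merges spot fluorescence near 667 nm with spot signal to noise.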 The note with it: higher = more signal.
The nature of experiment [3]: small-molecule binders of probe aNOTCH2, primary screen, biochemical, small-molecule microarray, 635/667 nm fluorescence (AID 1121).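 Further: score merges feature fluorescence read at 667 nm with its signal to noise.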 The note with it: higher = more signal.
Experiment [4] deals with Carbonic anhydrase 2 (Homo sapiens) (UniProt P00918). The experiment in a line: CAII small-molecule binders, profiling panel, biochemical, small-molecule microarray, Alexa647-labelled CAII (AID 1122). The following applies: CAII-A647 binding fluorescence, higher = more signal.
The nature of experiment [5]: COS7 lysate on small-molecule microarray, probe aHis, 635 nm (AID 1123).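 Further: z-score combines 667nm fluorescence intensity with signal-to-noise per printed compound spot.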 The note with it: COS7 cell lysate, fluorescence, higher = more signal.
A short description of experiment [6]: compound binding in COS7 lysate, probe aLAP1, primary screen, cell lysate, small-molecule microarray (AID 1124).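 Further: lysate comes from COS7 cells expressing LAP1 and is applied at 0.3 µg/mL; score merges spot fluorescence near 667 nm with signal-to-noise over triplicate slides.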 The following applies: probe aLAP1, fluorescence, higher = more signal.
For another experiment, the system named is Sam68 (KHDRBS1). The experiment in a line: Sam68 small-molecule binders, primary screen, biochemical, small-molecule microarray, 635 nm fluorescence (AID 1125).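 Further: score merges 667 nm channel intensity with signal to noise over triplicate slides.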 The note with it: small-molecule microarray binding, higher = more signal.
In experiment [7] the test system is Chordin-like protein 2 (CHRDL2). The experiment in a line: CHRDL2 small-molecule binders, primary screen, biochemical, small-molecule microarray, 635 nm fluorescence (AID 1126).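 Further: printed compound slides probed with Chrdl2 protein at 4 µg/mL for 1 h at 4 C; score merges 667 nm emission intensity with signal to noise over three replicate slides.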 The note with it: small-molecule microarray binding, fluorescence 635 nm; higher = more signal.
The target in experiment [8] is Concanavalin-A (Canavalia ensiformis) (UniProt P02866). In words: ConA small-molecule binders, primary screen, artefact control for SMM control protein annotation, biochemical, small-molecule microarray, Alexa647 label, 635 nm (AID 1127).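 Further: z combines 667 nm emission intensity with signal-to-noise across three replicate slides.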 The note with it: ConA-A647 binding fluorescence, higher = more signal.
Concanavalin-A (Canavalia ensiformis), sequence (P02866 whole entry, looked up): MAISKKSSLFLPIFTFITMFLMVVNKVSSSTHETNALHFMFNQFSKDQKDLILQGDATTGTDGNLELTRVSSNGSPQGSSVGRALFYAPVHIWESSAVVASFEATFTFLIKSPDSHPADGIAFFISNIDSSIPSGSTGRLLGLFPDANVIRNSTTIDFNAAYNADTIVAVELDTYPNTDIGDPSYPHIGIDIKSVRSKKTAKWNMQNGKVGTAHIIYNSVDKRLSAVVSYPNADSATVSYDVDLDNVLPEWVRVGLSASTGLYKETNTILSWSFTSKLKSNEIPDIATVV
The nature of experiment [9]: anti-His antibody binders, primary screen, artefact control for SMM control protein annotation, biochemical, small-molecule microarray, 635 nm fluorescence (AID 1128).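 Further: score merges feature fluorescence with signal-to-noise for each printed compound spot.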 The note with it: anti-His Alexa647 antibody binding, higher = more signal.
Experiment [10] deals with Human papillomavirus type 1a E7 protein (residues 1-88). In words: HPV1a E7 small-molecule binders, primary screen, biochemical, small-molecule microarray, residues 1-88, 635 nm (AID 1129). The following applies: small-molecule microarray binding, fluorescence 635 nm; higher = more signal.
The target in experiment [11] is Focal adhesion kinase 1 (Homo sapiens) (UniProt Q05397). The experiment in a line: small-molecule microarray binders of FAK, primary screen, biochemical, 635/667 nm fluorescence, BSA, DTT (AID 1130).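 Further: composite of spot emission at 667 nm and signal to noise over triplicate slides.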 The following applies: PTK2 binding, 635 nm fluorescence, higher = more signal.
Focal adhesion kinase 1 (Homo sapiens), sequence (Q05397 whole entry, looked up): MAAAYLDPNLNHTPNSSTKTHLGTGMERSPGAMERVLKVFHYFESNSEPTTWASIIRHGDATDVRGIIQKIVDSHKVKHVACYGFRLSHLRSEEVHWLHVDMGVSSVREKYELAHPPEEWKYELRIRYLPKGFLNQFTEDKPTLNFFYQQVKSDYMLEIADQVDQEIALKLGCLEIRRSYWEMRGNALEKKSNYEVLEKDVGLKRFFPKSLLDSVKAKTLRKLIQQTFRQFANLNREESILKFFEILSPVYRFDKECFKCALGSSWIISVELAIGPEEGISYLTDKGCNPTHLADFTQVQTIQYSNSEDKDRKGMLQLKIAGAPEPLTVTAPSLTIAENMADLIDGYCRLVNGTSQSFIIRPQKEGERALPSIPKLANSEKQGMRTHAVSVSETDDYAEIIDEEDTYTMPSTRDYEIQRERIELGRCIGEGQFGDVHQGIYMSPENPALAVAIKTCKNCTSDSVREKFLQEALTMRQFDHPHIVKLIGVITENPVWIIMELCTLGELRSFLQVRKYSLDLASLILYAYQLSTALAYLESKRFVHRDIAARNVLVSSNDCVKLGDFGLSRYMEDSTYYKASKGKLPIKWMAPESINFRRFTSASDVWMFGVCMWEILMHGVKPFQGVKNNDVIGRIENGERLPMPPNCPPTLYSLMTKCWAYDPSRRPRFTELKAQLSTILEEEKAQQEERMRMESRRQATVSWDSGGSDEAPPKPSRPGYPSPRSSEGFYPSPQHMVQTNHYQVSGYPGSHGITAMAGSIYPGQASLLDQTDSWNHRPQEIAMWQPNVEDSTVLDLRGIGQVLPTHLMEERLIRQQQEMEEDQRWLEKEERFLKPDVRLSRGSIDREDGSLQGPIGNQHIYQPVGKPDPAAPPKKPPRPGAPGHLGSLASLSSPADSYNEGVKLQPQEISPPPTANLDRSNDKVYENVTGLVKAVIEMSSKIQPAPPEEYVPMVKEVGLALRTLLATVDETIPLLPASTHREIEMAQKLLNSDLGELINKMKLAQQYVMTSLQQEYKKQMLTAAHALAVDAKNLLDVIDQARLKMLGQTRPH
Experiment [12] deals with Fibrinogen (Alexa647-labelled). The experiment in a line: fibrinogen binders on compound microarrays, profiling panel, artefact control for SMM control-protein annotation, biochemical, small-molecule microarray, 635/667 nm fluorescence (AID 1131).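 Further: z-score merges 667 nm fluorescence with per-spot signal-to-noise over triplicate slides.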 The following applies: fibrinogen-A647 binding fluorescence, higher = more signal.
Experiment [13] concerns the target Follistatin (Homo sapiens) (UniProt P19883). The experiment in a line: follistatin binders on small-molecule microarrays, primary screen, biochemical, small-molecule microarray, 635/667 nm fluorescence (AID 1132). The note with it: FST binding, 635 nm fluorescence, higher = more signal.
The target in experiment [14] is Fibroblast growth factor 2 (Homo sapiens) (UniProt P09038). The experiment in a line: FGF2 binders on small-molecule microarrays, primary screen, biochemical, small-molecule microarray, 635/667 nm fluorescence (AID 1133). The following applies: small-molecule microarray binding, FGF2, fluorescence 635/667; higher = more signal.
Fibroblast growth factor 2 (Homo sapiens), sequence (P09038 whole entry, looked up): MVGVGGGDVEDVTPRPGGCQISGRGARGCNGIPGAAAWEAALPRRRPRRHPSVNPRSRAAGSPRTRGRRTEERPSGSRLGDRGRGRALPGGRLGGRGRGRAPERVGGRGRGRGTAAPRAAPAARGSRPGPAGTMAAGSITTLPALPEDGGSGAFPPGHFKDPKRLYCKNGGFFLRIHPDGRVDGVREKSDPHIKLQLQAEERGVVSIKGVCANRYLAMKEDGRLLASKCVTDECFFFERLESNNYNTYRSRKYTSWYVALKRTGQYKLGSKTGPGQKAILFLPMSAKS
Experiment [15] is described as follows: mitochondrial membrane potential change in A549 cells, profiling panel, cell-based, JC-1 fluorescence, basal, 24 h, 100 nL (AID 1138).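 Further: A549 lung adenocarcinoma cells under basal conditions with no added stimulus; test concentration not given here.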 The note with it: higher = more signal.
A further experiment relates to Lefty1. The experiment in a line: Lefty1 binders on small-molecule microarrays, primary screen, biochemical, small-molecule microarray, 635/667 nm fluorescence (AID 1139). The note with it: small-molecule microarray binding, fluorescence 635/667; higher = more signal.
Experiment [16] relates to wheat germ agglutinin (Triticum aestivum), Alexa647-labelled. The experiment in a line: wheat germ agglutinin binders on compound microarrays, profiling panel, artefact control for SMM control-protein annotation, biochemical, small-molecule microarray, 635/667 nm fluorescence (AID 1140).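 Further: score merges 667 nm feature emission with signal to noise over triplicate slides.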 The note with it: WGA-A647 binding, 635 nm fluorescence, higher = more signal.
The target of experiment [17] is Luciferin 4-monooxygenase (Photinus pyralis) (UniProt P08659). In words: firefly luciferase enzyme inhibitors, primary screen, biochemical, luminescence, purified enzyme, 2006 set (AID 1141).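 Further: cell-free assay with purified firefly luciferase at 100 ng per well in PBS; test concentration not given here.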 The following applies: SteadyGlo luminescence, 30 min, higher = more signal, called active from +8 up or from −8 down.
Luciferin 4-monooxygenase (Photinus pyralis), sequence (P08659 whole entry, looked up): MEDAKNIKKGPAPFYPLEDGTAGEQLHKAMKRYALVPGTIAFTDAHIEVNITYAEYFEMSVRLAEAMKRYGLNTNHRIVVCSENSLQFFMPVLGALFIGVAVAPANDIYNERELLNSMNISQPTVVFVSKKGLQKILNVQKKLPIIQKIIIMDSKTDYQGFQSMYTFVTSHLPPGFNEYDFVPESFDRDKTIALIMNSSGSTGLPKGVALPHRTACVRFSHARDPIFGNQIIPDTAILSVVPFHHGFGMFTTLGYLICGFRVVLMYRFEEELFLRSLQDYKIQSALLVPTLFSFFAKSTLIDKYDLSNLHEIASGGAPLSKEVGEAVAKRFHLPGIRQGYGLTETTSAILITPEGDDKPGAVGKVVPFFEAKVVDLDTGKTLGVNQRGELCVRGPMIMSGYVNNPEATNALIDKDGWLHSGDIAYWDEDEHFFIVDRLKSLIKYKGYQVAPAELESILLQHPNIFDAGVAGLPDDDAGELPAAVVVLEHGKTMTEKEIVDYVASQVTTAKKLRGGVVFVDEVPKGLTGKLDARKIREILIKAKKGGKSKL

Activity calls are given as the source filed them.

Follistatin (Homo sapiens), sequence (P19883 whole entry, looked up): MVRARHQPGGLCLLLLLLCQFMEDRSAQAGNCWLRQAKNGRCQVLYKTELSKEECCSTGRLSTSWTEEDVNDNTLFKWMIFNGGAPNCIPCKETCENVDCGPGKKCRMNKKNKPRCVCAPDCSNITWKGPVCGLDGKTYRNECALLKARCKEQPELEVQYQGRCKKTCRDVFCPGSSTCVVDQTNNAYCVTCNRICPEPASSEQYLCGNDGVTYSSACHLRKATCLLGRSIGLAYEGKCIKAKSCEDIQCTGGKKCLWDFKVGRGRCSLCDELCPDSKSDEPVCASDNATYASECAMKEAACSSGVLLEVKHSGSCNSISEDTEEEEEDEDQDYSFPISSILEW
Albumin (Bos taurus), sequence (P02769 whole entry, looked up): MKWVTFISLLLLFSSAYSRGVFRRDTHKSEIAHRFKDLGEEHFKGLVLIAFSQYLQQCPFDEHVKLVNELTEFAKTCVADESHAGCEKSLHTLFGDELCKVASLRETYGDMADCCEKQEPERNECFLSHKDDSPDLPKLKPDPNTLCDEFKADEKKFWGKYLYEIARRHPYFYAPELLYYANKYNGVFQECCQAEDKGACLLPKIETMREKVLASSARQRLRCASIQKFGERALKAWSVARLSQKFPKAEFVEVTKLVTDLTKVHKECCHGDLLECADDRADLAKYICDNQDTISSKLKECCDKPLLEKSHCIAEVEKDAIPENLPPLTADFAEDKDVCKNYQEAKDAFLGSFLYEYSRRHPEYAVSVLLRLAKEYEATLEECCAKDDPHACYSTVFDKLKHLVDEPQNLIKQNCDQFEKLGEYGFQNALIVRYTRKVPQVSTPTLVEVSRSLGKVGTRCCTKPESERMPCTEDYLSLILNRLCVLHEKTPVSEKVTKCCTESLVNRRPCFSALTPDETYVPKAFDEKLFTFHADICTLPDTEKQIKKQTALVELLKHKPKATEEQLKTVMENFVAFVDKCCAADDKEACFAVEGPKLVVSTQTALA

Regarding `CC(C)[Si](C#CCCCC#N)(O[C@H](c1ccccc1)c1cn(Cc2cccc(Cl)c2)nn1)C(C)C`, the composite z-score in the experiment with Albumin (Bos taurus) was 0.588; in experiment [2], 0.0871; in experiment [3] it was -0.11; in experiment [4], 0.442; in experiment [5], 0.79; in experiment [6] it was -0.192. For the same compound, the composite z-score with Sam68 (KHDRBS1) was 1.3; in [7] it was 0.841; in [8] it was 0.0848; in experiment [9], 0.822; in experiment [10], 0.953; in [11] it was -0.213. In addition, the composite z-score in [12] was determined as 0.902; in [13] it was 1.13; in experiment [14], 0.955; in the experiment on Lefty1, 0.764; in experiment [16] it was 0.276. Moreover, the composite Z-score in experiment [1] was 1.02 (inactive). Also, the z-score in experiment [15] was 5.27; in [17], -0.513 (inactive).
Regarding `CC(C)NC(=O)[C@@]1(Cc2ccccc2I)c2ccccc2C(=O)N(Cc2ccccc2Cl)[C@H]1c1ccc(CO)cc1`, the composite z-score was 0.0517 in the experiment with Albumin (Bos taurus); -0.0573 in [2]; -0.0741 in experiment [3]; 0.506 in experiment [4]; 1.73 in [5]; -0.0064 in experiment [6]. For the same compound, the composite z-score with Sam68 (KHDRBS1) stood at 1.29; in experiment [7] it was 0.432; in experiment [8] it was 1.1; in experiment [9], 2.99; in experiment [10], 1.2; in [11], 0.252. For the same compound, the composite z-score in [12] is 0.443; in [13], 1.19; in experiment [14], 0.566; with Lefty1, 0.443; in experiment [16], 0.858. The composite Z-score in experiment [1] is 0.786 (inactive). For the same compound, the z-score in experiment [15] is 1.46; in experiment [17] it was -0.577 (inactive).
Take `C=CCC(OC(C)=O)[C@@H]1[C@@H](N(Cc2ccc(-c3cccc(C(F)(F)F)c3)o2)C(=O)Cc2ccc(OC)cc2)c2cc(OCCCO)ccc2N1C(=O)c1ccc2ccccc2c1` (stereo not given in full): the composite z-score is 0.268 in the experiment with Albumin (Bos taurus); 0.0423 in [2]; -0.131 in experiment [3]; 0.228 in experiment [4]; 1.14 in [5]; -0.0744 in [6]. In addition, the composite z-score in the experiment with Sam68 (KHDRBS1) is -0.651; in [7], -0.0916; in experiment [8], -0.471; in [9], -0.448; in [10] it was -0.811; in [11] it was -0.198. In addition, the composite z-score was -1 in [12]; 0.776 in experiment [13]; -0.522 in experiment [14]; 0.199 with Lefty1; -0.145 in experiment [16]. Further, the composite Z-score in [1] was -0.616 (inactive). In addition, the z-score in experiment [15] is -0.322; in [17] it was 0.535 (inactive).
Turning to `Cc1ccc(S[C@]2(C(=O)NCC(C)C)CC(=O)N(Cc3cc(C(F)(F)F)cc(C(F)(F)F)c3)[C@@H]2c2ccc(CO)cc2)cc1`, the composite z-score is 0.539 in the experiment with Albumin (Bos taurus); -0.123 in [2]; 0.0362 in experiment [3]; 0.78 in [4]; 0.586 in experiment [5]; 1.56 in experiment [6]. Also, the composite z-score with Sam68 (KHDRBS1) is -0.309; in [7], -0.256; in experiment [8], -0.512; in experiment [9] it was 0.63; in experiment [10], -0.8; in [11], -0.261. Also, the composite z-score in experiment [12] is -0.529; in [13] it was -0.0643; in experiment [14] it was -0.205; in the experiment on Lefty1, -0.866; in [16] it was -0.262. For the same compound, in [1], the composite Z-score is -0.0662 (inactive). Moreover, the z-score is -0.587 in experiment [15] and 0.111 (inactive) in experiment [17].
As to `COCCCNC(=O)[C@@]1(Cc2ccccc2CN=[N+]=[N-])N=C(c2ccc(OCCCO)cc2)O[C@H]1c1ccccc1CN=[N+]=[N-]`, the composite z-score is 1.02 with Albumin (Bos taurus); 0.459 in experiment [2]; -0.0438 in experiment [3]; 0.594 in [4]; 2.58 in [5]; 0.574 in experiment [6]. For the same compound, the composite z-score in the experiment with Sam68 (KHDRBS1) is 1.29; in experiment [7] it was -1.13; in experiment [8] it was 0.972; in experiment [9], 2.03; in experiment [10] it was 1.19; in [11] it was 0.125. The composite z-score in experiment [12] was 0.922; in experiment [13] it was 0.63; in [14], -0.263; in the experiment on Lefty1, 0.0147; in [16] it was 0.28. Also, the composite Z-score in experiment [1] was 0.585 (inactive). Moreover, the z-score in experiment [15] was -0.556; in experiment [17], -2.66 (inactive).
